Laboratory results as given in PubChem BioAssay AID1004 (SRMLSC, 2008).
A number with no mark means an inactive call.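 How the source made its calls: active means viability at 10 µM of 29.74% or lower, 3 SD below the compound median; inactive means the rest.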

Assay: viability of HCT116 lacking mutant beta-catenin – cell-based, DP diverse set, validation, pilot screen (AID 1004)
Details: HCT116 (mutant beta-catenin deleted) viability, CellTiter-Glo, 60 h; at 10 µM; stronger effect = lower value

| Structure (SMILES) | viability |
| --- | --- |
| C=CC1(C)CC(=O)C2(O)C(C)(O1)C(OC(C)=O)C(O)C1C(C)(C)CCC(O)C12C (centres undefined) | 86% |
| Nc1ccn([C@H]2CC[C@@H](CO)O2)c(=O)n1 | 102% |
| COc1ccc(CCN(C)CCCN2CCc3cc(OC)c(OC)cc3CC2=O)cc1OC | 102% |
| CC12CC3(O)OC(O1)C1(COC(=O)c4ccccc4)[C@@H]3CC21O[C@@H]1O[C@H](CO)[C@@H](O)[C@H](O)[C@H]1O | 93.9% |
| CC1=C(/C=C/C(C)=C/C=C/C(C)=C/C=C/C=C(C)/C=C/C=C(C)/C=C/C(=O)[C@]2(C)C[C@@H](O)CC2(C)C)C(C)(C)C[C@H](O)C1 | 95.5% |
| CC(C)NCC(O)COc1cccc2ccccc12 (centres undefined) | 94.6% |
| CCn1cc(C(=O)O)c(=O)c2ccc(C)nc21 | 94.8% |
| C=C(C)C1CC=C(C)C(O)C1 (centres undefined) | 94.9% |
| O=C(c1ccccc1)c1ccccc1 | 97.8% |
| Nc1c2c(nc3ccccc13)CCCC2 | 99.8% |
| O=C1CCC(N2C(=O)c3ccccc3C2=O)C(=O)N1 (centres undefined) | 96.1% |
| C[C@@H]1CC[C@]2(C(=O)O)CC[C@]3(C)C(=CCC4[C@@]5(C)C[C@@H](O)[C@H](O)[C@@](C)(CO)C5CC[C@]43C)C2[C@H]1C (some centres undefined) | 100% |
| CC1(C)CCC[C@@](C)([C@H]2CC[C@]3(C)[C@@H]2[C@H](O)C[C@@H]2[C@@]4(C)CC[C@H](O)C(C)(C)[C@@H]4[C@@H](O)C[C@]23C)O1 | 97.9% |
| NC(=NCc1ccccc1)NC(=O)c1nc(Cl)c(N)nc1N | 88.8% |
| Nc1c(N=Nc2ccc(-c3ccc(N=Nc4cc(S(=O)(=O)O)c5ccccc5c4N)cc3)cc2)cc(S(=O)(=O)O)c2ccccc12 | 83% |
| O=c1c2ccccc2nc2n1CCc1c-2[nH]c2ccccc12 | 90.5% |
| CCOC(=O)C(C)(C)Oc1ccc(Cl)cc1 | 98.7% |
| O=C(O)c1ccccc1O | 103% |
| CC(C)C[C@@H](NC(=O)[C@@H](O)[C@H](N)Cc1ccccc1)C(=O)O | 92.8% |
